# Source: paper PMC8384837, “Expanding the binding specificity for RNA recognition by a PUF domain”
# Positions count from the first letter of the chain named.
# How the values were obtained:
# Assay in all cases: yeast three-hybrid, YBZ-1, SC-Leu-His + 0.5 mM 3-AT, 4 days
# Conditions in all cases: tags: N-Gal4 AD-HA kept; label: inside an RPR1-promoter hybrid RNA with tandem MS2 sites; ssRNA
# PUM1 PUF domain R1-KQR = PUM1 PUF domain R1-KQR (Homo sapiens, UniProt Q14671 828-1176, S863K;R864Q;Q867R)
# How it was run: (§1)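 Repeat regions from input (SC-Leu) and selection (SC-Leu-His + 0.5 mM 3-AT) plates were PCR-amplified and Illumina-sequenced after four days of growth. The cells were strain YBZ-1 with a LexA–MS2 coat fusion and a HIS3 reporter, co-expressing Pumilio-1 PUF domain libraries and matching RNA elements from a centromeric plasmid. The interaction score is the log change in variant frequency from input to selection, taken in log2 with a pseudocount of 1 for absent variants.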
# PUM1 PUF domain R1-YIR = PUM1 PUF domain R1-YIR (Homo sapiens, UniProt Q14671 828-1176, S863Y;R864I;Q867R)
# How it was run: as §1
# PUM1 PUF domain R7-RMR = PUM1 PUF domain R7-RMR (Homo sapiens, UniProt Q14671 828-1176, S1079R;N1080M;E1083R)
# How it was run: as §1
# PUM1 PUF domain R7-RTC = PUM1 PUF domain R7-RTC (Homo sapiens, UniProt Q14671 828-1176, S1079R;N1080T;E1083C)
# How it was run: as §1
# PUM1 PUF domain R1-NFH = PUM1 PUF domain R1-NFH (Homo sapiens, UniProt Q14671 828-1176, S863N;R864F;Q867H)
# How it was run: as §1
# PUM1 PUF domain R3-GCR = PUM1 PUF domain R3-GCR (Homo sapiens, UniProt Q14671 828-1176, C935G;R936C;Q939R)
# How it was run: as §1
# PUM1 PUF domain R8-LHK = PUM1 PUF domain R8-LHK (Homo sapiens, UniProt Q14671 828-1176, N1122L;Y1123H;Q1126K)
# How it was run: as §1
# PUM1 PUF domain R8-RHQ = PUM1 PUF domain R8-RHQ (Homo sapiens, UniProt Q14671 828-1176, N1122R;Y1123H)
# How it was run: as §1
# PUM1 PUF domain R5-RFS = PUM1 PUF domain R5-RFS (Homo sapiens, UniProt Q14671 828-1176, C1007R;R1008F;Q1011S)
# How it was run: as §1
# PUM1 PUF domain R5-FHG = PUM1 PUF domain R5-FHG (Homo sapiens, UniProt Q14671 828-1176, C1007F;R1008H;Q1011G)
# How it was run: as §1
# PUM1 PUF domain R5-RNA = PUM1 PUF domain R5-RNA (Homo sapiens, UniProt Q14671 828-1176, C1007R;R1008N;Q1011A)
# How it was run: as §1
# PUM1 PUF domain R5-RQE = PUM1 PUF domain R5-RQE (Homo sapiens, UniProt Q14671 828-1176, C1007R;R1008Q;Q1011E)
# How it was run: as §1
# PUM1 PUF domain R4-GYV = PUM1 PUF domain R4-GYV (Homo sapiens, UniProt Q14671 828-1176, N971G;H972Y;Q975V)
# How it was run: as §1
# PUM1 PUF domain R4-ANG = PUM1 PUF domain R4-ANG (Homo sapiens, UniProt Q14671 828-1176, N971A;H972N;Q975G)
# How it was run: as §1
# PUM1 PUF domain R6-KWV = biological target: T1, PUM1 PUF domain R6-KWV (Homo sapiens, UniProt Q14671 828-1176, N1043K;Y1044W;Q1047V)
# T1 sequence: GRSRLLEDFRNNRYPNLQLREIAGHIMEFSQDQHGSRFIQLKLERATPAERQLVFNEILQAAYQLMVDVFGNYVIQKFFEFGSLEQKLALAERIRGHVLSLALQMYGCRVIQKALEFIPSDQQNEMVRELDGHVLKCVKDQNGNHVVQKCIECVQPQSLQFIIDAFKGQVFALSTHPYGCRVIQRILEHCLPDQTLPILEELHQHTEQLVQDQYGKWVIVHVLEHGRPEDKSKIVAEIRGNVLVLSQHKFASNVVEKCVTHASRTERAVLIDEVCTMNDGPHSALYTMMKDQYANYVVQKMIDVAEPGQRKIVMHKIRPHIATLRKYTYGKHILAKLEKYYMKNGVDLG
# How it was run: as §1
# PUM1 PUF domain R6-HFT = biological target: T2, PUM1 PUF domain R6-HFT (Homo sapiens, UniProt Q14671 828-1176, N1043H;Y1044F;Q1047T)
# T2 sequence: T1 sequence with K216H, W217F, V220T
# How it was run: as §1
# PUM1 PUF domain R6-SFC = biological target: T3, PUM1 PUF domain R6-SFC (Homo sapiens, UniProt Q14671 828-1176, N1043S;Y1044F;Q1047C)
# T3 sequence: T1 sequence with K216S, W217F, V220C
# How it was run: as §1
# PUM1 PUF domain R5-FNS = PUM1 PUF domain R5-FNS (Homo sapiens, UniProt Q14671 828-1176, C1007F;R1008N;Q1011S)
# How it was run: as §1
# PUM1 PUF domain R1-SGD = PUM1 PUF domain R1-SGD (Homo sapiens, UniProt Q14671 828-1176, R864G;Q867D)
# How it was run: as §1
# PUM1 PUF domain R3-RNG = PUM1 PUF domain R3-RNG (Homo sapiens, UniProt Q14671 828-1176, C935R;R936N;Q939G)
# How it was run: as §1
sequence,measurement,setting,value
GGCUAGAACUAGUGGAUCCCCCGGCGCCCGGCGGCUCGAGCCCGGGUAAGUGUAAAUCGUCUGCAUGCCGCCGGGCGCCAUGCCUGCAGGUCGACUCUAGAAAACAUG,binding signal,PUM1 PUF domain R1-KQR,5.28 log2 enrichment (interaction score)
same,binding signal,PUM1 PUF domain R1-YIR,6.92 log2 enrichment (interaction score)
GGCUAGAACUAGUGGAUCCCCCGGCGCCCGGCGGCUCGAGCCCGGGUAAGUUUAAAUAGUCUGCAUGCCGCCGGGCGCCAUGCCUGCAGGUCGACUCUAGAAAACAUG,binding signal,PUM1 PUF domain R7-RMR,4.78 log2 enrichment (interaction score)
same,binding signal,PUM1 PUF domain R7-RTC,3.51 log2 enrichment (interaction score)
GGCUAGAACUAGUGGAUCCCCCGGCGCCCGGCGGCUCGAGCCCGGGUAAGUGUAAAUUGUCUGCAUGCCGCCGGGCGCCAUGCCUGCAGGUCGACUCUAGAAAACAUG,binding signal,PUM1 PUF domain R1-NFH,3.4 log2 enrichment (interaction score)
same,binding signal,PUM1 PUF domain R1-YIR,4.41 log2 enrichment (interaction score)
GGCUAGAACUAGUGGAUCCCCCGGCGCCCGGCGGCUCGAGCCCGGGUAAGUGUAAGUAGUCUGCAUGCCGCCGGGCGCCAUGCCUGCAGGUCGACUCUAGAAAACAUG,binding signal,PUM1 PUF domain R3-GCR,3.87 log2 enrichment (interaction score)
GGCUAGAACUAGUGGAUCCCCCGGCGCCCGGCGGCUCGAGCCCGGGUAAGCGUAAAUAGUCUGCAUGCCGCCGGGCGCCAUGCCUGCAGGUCGACUCUAGAAAACAUG,binding signal,PUM1 PUF domain R8-LHK,3.29 log2 enrichment (interaction score)
same,binding signal,PUM1 PUF domain R8-RHQ,5.53 log2 enrichment (interaction score)
GGCUAGAACUAGUGGAUCCCCCGGCGCCCGGCGGCUCGAGCCCGGGUAAGUGUCAAUAGUCUGCAUGCCGCCGGGCGCCAUGCCUGCAGGUCGACUCUAGAAAACAUG,binding signal,PUM1 PUF domain R5-RFS,5.34 log2 enrichment (interaction score)
same,binding signal,PUM1 PUF domain R5-FHG,2.68 log2 enrichment (interaction score)
same,binding signal,PUM1 PUF domain R5-RNA,2.56 log2 enrichment (interaction score)
same,binding signal,PUM1 PUF domain R5-RQE,3.37 log2 enrichment (interaction score)
GGCUAGAACUAGUGGAUCCCCCGGCGCCCGGCGGCUCGAGCCCGGGUAAGUGUACAUAGUCUGCAUGCCGCCGGGCGCCAUGCCUGCAGGUCGACUCUAGAAAACAUG,binding signal,PUM1 PUF domain R4-GYV,7.46 log2 enrichment (interaction score)
same,binding signal,PUM1 PUF domain R4-ANG,3.65 log2 enrichment (interaction score)
GGCUAGAACUAGUGGAUCCCCCGGCGCCCGGCGGCUCGAGCCCGGGUAAGUGUAAAUAGUCUGCAUGCCGCCGGGCGCCAUGCCUGCAGGUCGACUCUAGAAAACAUG,binding signal,PUM1 PUF domain R5-RFS,2.61 log2 enrichment (interaction score)
same,binding signal,PUM1 PUF domain R1-YIR,3.77 log2 enrichment (interaction score)
same,binding signal,PUM1 PUF domain R6-KWV,6.02 log2 enrichment (interaction score)
same,binding signal,PUM1 PUF domain R6-HFT,3.78 log2 enrichment (interaction score)
same,binding signal,PUM1 PUF domain R6-SFC,4.7 log2 enrichment (interaction score)
same,binding signal,PUM1 PUF domain R3-GCR,0.62 log2 enrichment (interaction score)
same,binding signal,PUM1 PUF domain R4-ANG,0.25 log2 enrichment (interaction score)
same,binding signal,PUM1 PUF domain R8-RHQ,3.7 log2 enrichment (interaction score)
GGCUAGAACUAGUGGAUCCCCCGGCGCCCGGCGGCUCGAGCCCGGGUAAGUCUAAAUAGUCUGCAUGCCGCCGGGCGCCAUGCCUGCAGGUCGACUCUAGAAAACAUG,binding signal,PUM1 PUF domain R7-RMR,2.46 log2 enrichment (interaction score)
GGCUAGAACUAGUGGAUCCCCCGGCGCCCGGCGGCUCGAGCCCGGGUAAGUGUAUAUAGUCUGCAUGCCGCCGGGCGCCAUGCCUGCAGGUCGACUCUAGAAAACAUG,binding signal,PUM1 PUF domain R4-ANG,2.57 log2 enrichment (interaction score)
GGCUAGAACUAGUGGAUCCCCCGGCGCCCGGCGGCUCGAGCCCGGGUAAGUGUGAAUAGUCUGCAUGCCGCCGGGCGCCAUGCCUGCAGGUCGACUCUAGAAAACAUG,binding signal,PUM1 PUF domain R5-RFS,1.78 log2 enrichment (interaction score)
GGCUAGAACUAGUGGAUCCCCCGGCGCCCGGCGGCUCGAGCCCGGGUAAGUGUUAAUAGUCUGCAUGCCGCCGGGCGCCAUGCCUGCAGGUCGACUCUAGAAAACAUG,binding signal,PUM1 PUF domain R5-RFS,5.12 log2 enrichment (interaction score)
same,binding signal,PUM1 PUF domain R5-FHG,3.39 log2 enrichment (interaction score)
same,binding signal,PUM1 PUF domain R5-FNS,3.5 log2 enrichment (interaction score)
same,binding signal,PUM1 PUF domain R5-RNA,2.33 log2 enrichment (interaction score)
GGCUAGAACUAGUGGAUCCCCCGGCGCCCGGCGGCUCGAGCCCGGGUAAGUGUAAAUGGUCUGCAUGCCGCCGGGCGCCAUGCCUGCAGGUCGACUCUAGAAAACAUG,binding signal,PUM1 PUF domain R1-SGD,5.76 log2 enrichment (interaction score)
GGCUAGAACUAGUGGAUCCCCCGGCGCCCGGCGGCUCGAGCCCGGGUAAGUGUAAUUAGUCUGCAUGCCGCCGGGCGCCAUGCCUGCAGGUCGACUCUAGAAAACAUG,binding signal,PUM1 PUF domain R3-GCR,2.22 log2 enrichment (interaction score)
same,binding signal,PUM1 PUF domain R3-RNG,3.75 log2 enrichment (interaction score)
